High-throughput results as filed in PubChem BioAssay.
Sampled rows, rich in hits. Any-hit rate of the full collection: about 2.5%.
MEKK3 PB1 HTS: modulators of MEKK3-MEK5 PB1 binding, primary screen, biochemical, wildtype MEKK3, multiplex bead flow cytometry, Alexa488-MEK5; binding response (% of control), % at 10 µM; bead-based flow cytometry, Alexa488-MEK5 binding to MEKK3; actives lie on both sides; 0 = blocked by unlabeled MEK5, 100 = vehicle; AID 1529, 2009; actives 1.4% (n = 290,000); Mitogen-activated protein kinase kinase kinase 3 (Homo sapiens), Q99759;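 active means binding response more than 3 SD above or below the average of its plate-row segment, actives on both sides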;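 further: Alexa488 bead fluorescence after subtracting the streptavidin-only scavenger bead signal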
Target sequence (Q99759 whole entry, looked up): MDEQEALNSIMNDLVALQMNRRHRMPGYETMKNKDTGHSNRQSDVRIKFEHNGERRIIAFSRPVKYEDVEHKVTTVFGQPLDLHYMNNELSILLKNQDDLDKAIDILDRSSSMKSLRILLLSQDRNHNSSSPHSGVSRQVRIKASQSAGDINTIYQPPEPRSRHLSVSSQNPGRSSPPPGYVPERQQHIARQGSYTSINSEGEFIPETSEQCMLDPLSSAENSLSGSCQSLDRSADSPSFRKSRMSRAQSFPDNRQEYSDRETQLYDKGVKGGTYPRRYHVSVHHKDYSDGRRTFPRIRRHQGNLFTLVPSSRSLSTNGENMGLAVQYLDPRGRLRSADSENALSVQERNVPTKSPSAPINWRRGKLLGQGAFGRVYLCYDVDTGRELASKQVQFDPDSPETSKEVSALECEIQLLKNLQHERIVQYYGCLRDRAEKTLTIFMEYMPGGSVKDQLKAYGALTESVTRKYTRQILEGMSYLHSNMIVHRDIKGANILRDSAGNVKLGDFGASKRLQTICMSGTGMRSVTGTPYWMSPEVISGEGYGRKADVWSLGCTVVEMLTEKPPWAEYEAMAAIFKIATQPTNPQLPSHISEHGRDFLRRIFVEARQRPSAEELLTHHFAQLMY
UBC13 inh: UBC13 polyubiquitin chain formation inhibitors, primary screen, biochemical, TR-FRET, uHTS. Ubiquitin-conjugating enzyme E2 N (Homo sapiens), P61088. AID 485273, 2010. inhibition, % at 20 µM. actives 0.47% (n = 330,000); in the data active means inhibition above about 45%, passing the limit was not always enough
Rce1 inh: yeast Rce1p protease inhibitors, primary screen, biochemical, fluorescence, cell-free homogeneous; CAAX prenyl protease 2 (Saccharomyces cerevisiae (strain ATCC 204508 / S288c)), Q03530; actives 0.27% (n = 290,000); AID 2563, 2010; calls only; yeast membranes, quenched prenylated peptide cleavage fluorescence;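 active means fall in fluorescence gain of 50% or more versus controls, with final raw signal at or below 3038400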;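 further: plate controls were neutral control wells for no effect and wells lacking membranes for full effect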
MEKK2 mut-MEK5: MEK5 binding signal on mutant MEKK2 PB1, primary screen, biochemical, multiplex bead flow cytometry, Alexa488-MEK5; Alexa488-MEK5 binding to MEKK2 mutant; percent response, % at 10 µM; actives 0.35% (n = 290,000); AID 1530, 2009; in the data active means percent response above about 24%, passing the limit was not always enough
MEKK2 WT-MEK5: modulators of MEK5 binding to wildtype MEKK2, primary screen, biochemical, multiplex bead flow cytometry, Alexa488-MEK5; Mitogen-activated protein kinase kinase kinase 2 (Homo sapiens), Q9Y2U5; actives 1.1% (n = 290,000); Alexa488-MEK5 binding to MEKK2 WT; actives lie on both sides; AID 1531, 2009; binding response (% of control), % at 10 µM; in the data active means binding response below about 67% or above about 130%
MEKK2wt confirm: modulators of MEK5 binding to wildtype MEKK2, confirmation, biochemical, single concentration, multiplex bead flow cytometry; shares compounds with MEKK3 PB1 HTS; Alexa488-MEK5 binding to MEKK2 WT; actives lie on both sides; binding response (% of control), % at 10 µM; actives 2.4% (n = 5,900); in the data active means binding response below about 16% or above about 210%; inactive means in between
MEKK2mut confirm: mutant MEKK2 PB1-MEK5 binding signal retest – biochemical, single concentration, multiplex bead flow cytometry, confirmation. shares compounds with MEKK3 PB1 HTS. Alexa488-MEK5 binding to MEKK2 mutant. percent response, % at 10 µM. actives 2% (n = 5,900). AID 1893, 2009; in the data active means percent response mostly above about 71%, no sharp cut-off; inactive means mostly below about 38%;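 further: higher means compound restores mutant binding toward wildtype level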
MEKK3-MEK5 inh: MEKK3 wild-type PB1 binding to MEK5, inhibitors, confirmation, biochemical, bead multiplex flow cytometry, single concentration, wildtype; shares compounds with MEKK3 PB1 HTS; actives 1.8% (n = 5,900); binding response (% of control), % at 10 µM; Alexa488-MEK5 binding to MEKK3; stronger effect = lower value;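 active means binding response below 72% of control, or above a set upper limit, though filed actives all read lower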;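 further: 100% = DMSO only wells and 0% = binding blocked by excess unlabeled MEK5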
Starred values were filed as active, the others as inactive; i = inactive; nt = no result shown; + = active, no number; [ ] = another dose, or the depositor's remark.

SMILES | MEKK3 PB1 HTS | UBC13 inh | Rce1 inh | MEKK2 mut-MEK5 | MEKK2 WT-MEK5 | MEKK2wt confirm | MEKK2mut confirm | MEKK3-MEK5 inh
NC(=O)c1nsc(C(=O)N(Cc2ccc(F)cc2)C(C(=O)NCC2CCCO2)c2ccc(F)cc2)c1N (configuration not stated) | 102 | 9 | i | 2 | 101 | nt | nt | nt
O=[N+]([O-])c1ccc(CSc2nnc(SCc3ccccc3)s2)cc1 | 60*[inhibitor] | -10 | i | -2 | 91 | 100 | 0 | 108
Cc1ccc2c(Cl)cc(Cl)c(OCC(=O)O)c2n1 | 129* | 0 | i | 1 | 113 | 95 | -3 | 95
Cc1cc(C)cc(NC(=O)c2ccc(N3C(=O)C4CCCCC4C3=O)cc2)c1 (configuration not stated) | 102 | -1 | i | 6 | 102 | nt | nt | nt
COc1ccccc1-n1c(-c2ccccc2)c[nH]c1=S | 49*[inhibitor] | nt | + | -21 | 65 | 87 | -5 | 88
CCN(CC)CCCN(Cc1cc2cc3c(cc2[nH]c1=O)OCO3)C(=S)NCc1ccco1 | 98 | 4 | i | -4 | 109 | nt | nt | nt
CC(=O)Nc1ccc(NC(=O)C2CCCN(c3ncccn3)C2)cc1 (configuration not stated) | 94 | -7 | i | 0 | 95 | nt | nt | nt
CCOc1ccc(NC(=O)c2cc3cc4ccc(OC)cc4nc3o2)cc1 | 2.0*[inhibitor] | 4 | i | -14 | 1.0*[inhibitor] | 94 | -2 | 103
CCCCN(C)S(=O)(=O)c1ccc(C(=O)N(CCN(C)C)c2nc3ccc(C)cc3s2)cc1 | nt | 22 | nt | nt | nt | nt | nt | nt
CCCCN1C(=O)/C(=C/C=C2\N(C)c3ccccc3C2(C)C)SC1=S | 67 | -255 | i | 156* | 130 | 36 | -58*[inhibitor] | 41*
N#Cc1ccc(NC(=O)Nc2ccc(Oc3ccc(NC(=O)Nc4ccc(C#N)cc4)cc3)cc2)cc1 | 106 | -8 | i | 42 | 150* | 141 | 16 | 101
CSc1cccc(CN2CCN(Cc3ccccc3)C(CCO)C2)c1 (configuration not stated) | 48*[inhibitor] | -10 | i | -15 | 58 | 101 | 4 | 101
O=c1c(N2CCOCC2)c(N2CCOCC2)c1=O | 42*[inhibitor] | 1 | i | -33 | 52 | 105 | 2 | 103
COC(=O)Cn1c(=NC(=O)c2ccc(Cl)s2)sc2cc(F)ccc21 | 134* | 0 | i | 0 | 102 | 99 | -1 | 98
COc1ccc(C(=O)N=c2sc3c(C)ccc(OC)c3n2C)cc1OC | 104 | 31 | i | -1 | 97 | nt | nt | nt
COc1cccc2sc(N(CCCN(C)C)C(=O)COc3ccc(Cl)cc3)nc12 | 105 | 21 | i | 9 | 168* | 151 | 35 | 103
O=C(NCCCN1CCOCC1)/C(=C/c1ccco1)NC(=O)c1ccccc1 | 104 | -5 | i | 0 | 104 | nt | nt | nt
COc1cc(/C=c2\sc3nc(=O)c(-c4ccccc4)nn3c2=O)ccc1OCCC(C)C | 140* | nt | nt | -1 | 97 | 99 | 1 | 103
Brc1ccc(-n2c(SCc3nc4ccccc4[nH]3)nnc2-c2ccncc2)cc1 | 150* | -9 | i | 0 | 108 | 102 | 2 | 100
CCC(C)[C@H]1CN=C(N)N1CC1CCCCC1 (some centres not stated) | 104 | 8 | i | 7 | 108 | nt | nt | nt
COc1ccc(OC)c(C(=O)CSc2nccc(-c3ccc(Br)cc3)n2)c1 | 100 | 28 | i | -4 | 96 | nt | nt | nt
COC(=O)CCC(=O)OC1(C)C(=O)C2=CN(C(CO)CO)C(c3ccc(OC)cc3)=CC2=C(Br)C1=O (configuration not stated) | 82*[inhibitor] | -98 | i | -2 | 91 | 98 | -2 | 93
CCCS(=O)(=O)N1CCN(Cc2c[nH]c3ccccc23)CC1 | 100 | 8 | i | -5 | 99 | nt | nt | nt
O=C(CCCNC(=O)c1ccc(Cl)cc1)Nc1nccs1 | nt | 6 | nt | nt | nt | nt | nt | nt
CCN1CCN(c2ccc(NC(=O)c3cccc(OCc4ccccc4)c3)cc2)CC1 | 100 | 15 | + | 34 | 171* | 147 | 27 | 106
SMILES | MEKK3 PB1 HTS | UBC13 inh | Rce1 inh | MEKK2 mut-MEK5 | MEKK2 WT-MEK5 | MEKK2wt confirm | MEKK2mut confirm | MEKK3-MEK5 inh
CCC(=O)c1ccc(OCC(O)CN2CCN(C(c3ccccc3)c3ccccc3)CC2)cc1 (configuration not stated) | 105 | 12 | i | 18 | 158* | 114 | 8 | 103
COc1cc(OC)cc(C(=O)N[C@H](C(=O)OCC(=O)c2ccc(C)c([N+](=O)[O-])c2)C(C)C)c1 | nt | 13 | nt | nt | nt | nt | nt | nt
N#Cc1ccc(NC(=O)CNc2cc(S(=O)(=O)N3CCOCC3)ccc2NCC2CCCO2)cc1 (configuration not stated) | 5.0*[inhibitor] | 6 | i | -18 | 7.0*[inhibitor] | 104 | 2 | 107
Cc1cc(C(F)F)nn1CC(=O)NCc1ccccc1F | 141* | -4 | i | 3 | 107 | 104 | -3 | 103
COc1ccc(-n2cc(CNCc3cccnc3)c(-c3cccc(F)c3)n2)cc1 | 88 | 14 | i | 16 | 125 | nt | nt | nt
C#CCOCCOCCOCCNc1nc(N2CCN(C(=O)[C@H](Cc3ccc(O)cc3)n3cc([C@@H](N)C(C)CC)nn3)CC2)nc(N2CCN(C(=O)[C@H](Cc3cc4ccccc4[nH]3)n3cc([C@@H](N)Cc4ccc(O)cc4)nn3)CC2)n1 (some centres not stated) | 106 | 78* | i | 6 | 169* | 241* | 125* | 113
CCOc1cc(/C=N/N=C2/NC(=O)C(CC(=O)O)S2)ccc1OCc1ccccc1Cl (configuration not stated) | 109 | -17 | i | -1 | 112 | nt | nt | nt
COc1cc(NC(=O)CNc2cccc(S(=O)(=O)N3CCOCC3)c2)cc(OC)c1 | nt | 2 | nt | nt | nt | nt | nt | nt
COc1ccc(S(=O)(=O)N2CCc3ccccc32)cc1C(=O)N(CC(C)C)C1CCS(=O)(=O)C1 (configuration not stated) | nt | -2 | i | nt | nt | nt | nt | nt
N#Cc1ccc(C2=NC(C(F)(F)F)(C(F)(F)F)c3c(n(Cc4ccco4)c(=O)[nH]c3=O)N2)cc1 | 98 | -2 | i | -6 | 87 | nt | nt | nt
